Laboratory results taken from PubChem BioAssay (NCI).
Compounds without any hit were thinned out: in the full panel of roughly 83,000, 20% have a hit.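 How to read the values: 0–100, growth inhibition (40 = 60% inhibited); 0, no net growth; -100 to 0, cell death (-40 = 40% of starting cells died; -100 = all dead).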 A number with no mark means an inactive call. The source made the active and inactive calls. Rule for the calls: active = growth percent below 10; inactive = the rest.

How the values were obtained:
Assay in all cases: NCI-60 one-dose screen, 48 h (100 = growth as untreated, 0 = no growth, -100 = all killed)
NCI-H23 lung = conditions: 10 µM unless noted
NCI-H226 lung = conditions: 10 µM unless noted
NCI-H322M lung = conditions: 10 µM unless noted
HOP-62 NSCLC = conditions: 10 µM unless noted
NCI-H460 lung = conditions: 10 µM unless noted
HOP-92 NSCLC = conditions: 10 µM unless noted
NCI-H522 lung = conditions: 10 µM unless noted
786-0 renal = conditions: 10 µM unless noted
COLO 205 colon = conditions: 10 µM unless noted
DU-145 prostate = conditions: 10 µM unless noted
K-562 leukemia = conditions: 10 µM unless noted
MALME-3M melanoma = conditions: 10 µM unless noted
MDA-MB-231 breast = conditions: 10 µM unless noted
RXF 393 renal = conditions: 10 µM unless noted
SF-268 CNS = conditions: 10 µM unless noted
SF-295 CNS = conditions: 10 µM unless noted
SF-539 CNS = conditions: 10 µM unless noted
UACC-257 melanoma = conditions: 10 µM
M14 melanoma = conditions: 10 µM unless noted

In the case of `COc1ccc(C(=O)/C=C/c2cc(C(=O)c3cc(OC)c(OC)c(OC)c3)ccc2OC)cc1`, the growth (NCI-H23 lung) is reported as 72.9%, the growth (NCI-H226 lung) is reported as 90.7% and the growth (NCI-H322M lung) is reported as 91.5%. The growth (HOP-62 NSCLC) was 100%, the growth (NCI-H460 lung) was 88.6% and the growth (HOP-92 NSCLC) was 70.5%. For the same compound, the growth (NCI-H522 lung) was -0.114% (active), the growth (786-0 renal) was 89.4% and the growth (COLO 205 colon) was 75.9%. The growth (DU-145 prostate) was 79.3%, the growth (K-562 leukemia) was 12.8% and the growth (MALME-3M melanoma) was 77.9%. It also gave a growth (MDA-MB-231 breast) of 51.8%, a growth (RXF 393 renal) of 73% and a growth (SF-268 CNS) of 59.2%. For the same compound, the growth (SF-295 CNS) was 98.1%, the growth (SF-539 CNS) was 55% and the growth (UACC-257 melanoma) was 68%. For the same compound, the growth (M14 melanoma) was 64.7%.

With `CNC(=O)Cc1nc(-c2cccc(NS(=O)(=O)c3c(F)cccc3F)c2F)c(-c2ccnc(Nc3ccccc3)n2)s1` the growth (NCI-H23 lung) was 56%, the growth (NCI-H226 lung) was 74.3% and the growth (NCI-H322M lung) was 60.8%. For the same compound, the growth (HOP-62 NSCLC) was 43.3%, the growth (NCI-H460 lung) was 94% and the growth (HOP-92 NSCLC) was 17.3%. For the same compound, the growth (NCI-H522 lung) was 54.8%, the growth (786-0 renal) was 64% and the growth (COLO 205 colon) was 7.06% (active). For the same compound, the growth (DU-145 prostate) was 79.5%, the growth (K-562 leukemia) was 20.5% and the growth (MALME-3M melanoma) was 0.396% (active). The growth (MDA-MB-231 breast) was -14.3% (active), the growth (RXF 393 renal) was -6.63% (active) and the growth (SF-268 CNS) was 54.9%. For the same compound, the growth (SF-295 CNS) was 101%, the growth (SF-539 CNS) was 68.9% and the growth (UACC-257 melanoma) was 7.77% (active). The growth (M14 melanoma) was 2.35% (active).

With `Clc1ccc(/C=C/c2nc(N3CCOCC3)c3nc(Cl)c(Cl)cc3n2)cc1` the growth (NCI-H23 lung) was 92.2%, the growth (NCI-H226 lung) was 106% and the growth (NCI-H322M lung) was 111%. The growth (HOP-62 NSCLC) was 110%, the growth (NCI-H460 lung) was 105% and the growth (HOP-92 NSCLC) was 94.1%. The growth (NCI-H522 lung) was 95.5%, the growth (786-0 renal) was 92.2% and the growth (COLO 205 colon) was 102%. The growth (DU-145 prostate) was 103%, the growth (K-562 leukemia) was 79.3% and the growth (MALME-3M melanoma) was 113%. It also gave a growth (MDA-MB-231 breast) of 110%, a growth (RXF 393 renal) of 117% and a growth (SF-268 CNS) of 97.3%. It also gave a growth (SF-295 CNS) of 91.9%, a growth (SF-539 CNS) of 98.6% and a growth (UACC-257 melanoma) of 106%. It also gave a growth (M14 melanoma) of 96.4%.

In the case of `CN1C(=O)[C@H]2c3c1cccc3[C@@]13NC(=O)O[C@H]1[C@H](CCC3(C)C)C2(C)C`, the growth (NCI-H23 lung) is reported as 103%, the growth (NCI-H226 lung) is reported as 95.2% and the growth (NCI-H322M lung) is reported as 108%. It also gave a growth (HOP-62 NSCLC) of 96%, a growth (NCI-H460 lung) of 105% and a growth (HOP-92 NSCLC) of 81.9%. The growth (NCI-H522 lung) was 92.6%, the growth (786-0 renal) was 96.6% and the growth (COLO 205 colon) was 107%. For the same compound, the growth (DU-145 prostate) was 106%, the growth (K-562 leukemia) was 82.6% and the growth (MALME-3M melanoma) was 110%. It also gave a growth (MDA-MB-231 breast) of 88.6%, a growth (RXF 393 renal) of 101% and a growth (SF-268 CNS) of 95.2%. The growth (SF-295 CNS) was 75%, the growth (SF-539 CNS) was 98% and the growth (UACC-257 melanoma) was 104%. It also gave a growth (M14 melanoma) of 108%.

In the case of `O=S(=O)(NCCCNc1nccc(-c2c(-c3ccc(F)c(O)c3)nc3sccn23)n1)c1ccc(Cl)cc1`, the growth (NCI-H23 lung) is reported as 80%, the growth (NCI-H226 lung) is reported as 104% and the growth (NCI-H322M lung) is reported as 98.6%. For the same compound, the growth (HOP-62 NSCLC) was 96.6%, the growth (NCI-H460 lung) was 86.3% and the growth (HOP-92 NSCLC) was 74.3%. The growth (NCI-H522 lung) was 57.5%, the growth (786-0 renal) was 110% and the growth (COLO 205 colon) was 42.6%. The growth (DU-145 prostate) was 87.4%, the growth (K-562 leukemia) was 44.2% and the growth (MALME-3M melanoma) was 2.69% (active). The growth (MDA-MB-231 breast) was 66.4%, the growth (SF-268 CNS) was 82.8% and the growth (SF-295 CNS) was 106%. For the same compound, the growth (SF-539 CNS) was 103% and the growth (M14 melanoma) was 18.1%.

Work on `CCCn1c(=S)sc2c(Cl)nc(C)nc21` yielded a growth (NCI-H23 lung) of 110%, a growth (NCI-H226 lung) of 91.6% and a growth (NCI-H322M lung) of 93.6%. It also gave a growth (HOP-62 NSCLC) of 104%, a growth (NCI-H460 lung) of 88.5% and a growth (HOP-92 NSCLC) of 99.3%. It also gave a growth (NCI-H522 lung) of 33%, a growth (786-0 renal) of 106% and a growth (COLO 205 colon) of 43.5%. The growth (DU-145 prostate) was 124%, the growth (K-562 leukemia) was 103% and the growth (MALME-3M melanoma) was 104%. The growth (MDA-MB-231 breast) was 89.1%, the growth (SF-268 CNS) was 98.5% and the growth (SF-295 CNS) was 101%. It also gave a growth (SF-539 CNS) of 93.3% and a growth (M14 melanoma) of 101%.

Work on `Clc1ccc2c(c1)NC1(CCSc3ccccc31)n1nccc1-2` (stereo not given) yielded a growth (NCI-H23 lung) of 98.5%, a growth (NCI-H226 lung) of 92.5% and a growth (NCI-H322M lung) of 95.1%. For the same compound, the growth (HOP-62 NSCLC) was 112%, the growth (NCI-H460 lung) was 103% and the growth (HOP-92 NSCLC) was 91.6%. It also gave a growth (NCI-H522 lung) of 89.7%, a growth (786-0 renal) of 96.9% and a growth (COLO 205 colon) of 114%. The growth (DU-145 prostate) was 103%, the growth (K-562 leukemia) was 97.4% and the growth (MALME-3M melanoma) was 85.8%. For the same compound, the growth (MDA-MB-231 breast) was 98.1%, the growth (RXF 393 renal) was 119% and the growth (SF-268 CNS) was 94.8%. For the same compound, the growth (SF-295 CNS) was 97.4%, the growth (SF-539 CNS) was 92.4% and the growth (UACC-257 melanoma) was 97.4%. The growth (M14 melanoma) was 96.6%.

`O=c1cc(C2NCCc3c2[nH]c2ccccc32)c2c(ccc3ccccc32)o1` (stereo not given) gave a growth (NCI-H23 lung) of 79.6%, a growth (NCI-H226 lung) of 77% and a growth (NCI-H322M lung) of 62.7%. For the same compound, the growth (HOP-62 NSCLC) was 82.4%, the growth (NCI-H460 lung) was 48.1% and the growth (HOP-92 NSCLC) was 41%. The growth (NCI-H522 lung) was 62.4%, the growth (786-0 renal) was 59.1% and the growth (COLO 205 colon) was 65.3%. It also gave a growth (DU-145 prostate) of 59.6%, a growth (K-562 leukemia) of 52.9% and a growth (MALME-3M melanoma) of 60.1%. The growth (MDA-MB-231 breast) was 80.7%, the growth (RXF 393 renal) was 44.2% and the growth (SF-268 CNS) was 85.9%. For the same compound, the growth (SF-295 CNS) was 81.8%, the growth (SF-539 CNS) was 79.4% and the growth (M14 melanoma) was 65.2%.

In the case of `Cc1oc2ncnc(Nc3ccccc3)c2c1C(=O)NCCO`, the growth (NCI-H23 lung) is reported as 92%, the growth (NCI-H226 lung) is reported as 106% and the growth (NCI-H322M lung) is reported as 108%. It also gave a growth (HOP-62 NSCLC) of 99%, a growth (NCI-H460 lung) of 98.6% and a growth (HOP-92 NSCLC) of 88.6%. For the same compound, the growth (NCI-H522 lung) was 96.6%, the growth (786-0 renal) was 98.7% and the growth (COLO 205 colon) was 100%. The growth (DU-145 prostate) was 105%, the growth (K-562 leukemia) was 29.4% and the growth (MALME-3M melanoma) was 107%. For the same compound, the growth (MDA-MB-231 breast) was 75%, the growth (RXF 393 renal) was 104% and the growth (SF-268 CNS) was 99.8%. It also gave a growth (SF-295 CNS) of 100%, a growth (SF-539 CNS) of 88.6% and a growth (M14 melanoma) of 106%.
